This passage reports outcome results from PubChem BioAssay (Tox21).

Records with an inconclusive call do not appear. Activity calls are given as the source filed them. Calls follow the shape of the dose curve; as a rule, active = well fitted cell-killing curve with a large enough effect in the repeat runs; inconclusive = weak or mixed curves, or effect the other way; inactive = no such curve, though single readings can be large or run the other way.

This assay in a line: qHTS assay to identify small molecule antagonists of the vitamin D receptor (VDR) signaling pathway - cell viability counter screen (AID 743225). Also: nearly all actives have a fitted effect of over 50% in size. As to conditions: VDR-bla HEK293T viability, CellTiter-Glo luminescence, 16 h; series mostly up to 61 µM. From the text:
U.S. Tox21 Program National Center for Advancing Translational Sciences [NCATS] NIH Chemical Genomics Center [NCGC] U.S. Environmental Protection Agency [EPA] National Institutes of Environmental Health Sciences [NIEHS] National Toxicology Program [NTP] U.S. Food and Drug Administration [FDA] Tox21 Assay Overview: The vitamin D receptor (VDR), a member of nuclear hormone receptor superfamily, plays a critical role in calcium homeostasis and bone metabolism. It is also involved in cell differentiation and growth, and thrombogenicity. To identify the compounds that inhibit VDR signaling, the VDR-UAS-bla HEK 293T cell line (Invitrogen, Carlsbad, CA, USA) containing a beta-lactamase reporter gene under the control of an upstream activator sequence (UAS) was used to screen the Tox21 10K compound library. The cytotoxicity of the Tox21 compound library against the VDR-bla cell line was tested in parallel by measuring the cell viability using CellTiter-Glo assay (Promega, Madison, WI) in the same wells.
Tox21 Assay Protocol Summary: VDR-bla cells were dispensed at 2,000 cells/5 uL of assay medium per well into black wall/clear-bottom 1536-well plates using a Multidrop Combi (Thermo Fisher Scientific, Waltham, MA) dispenser. After the assay plates were incubated at a 37C and 5% CO2 for 4 h, 23 nL of compounds dissolved in DMSO, positive controls or DMSO only was transferred to the assay plate by a Pintool station (Kalypsys, San Diego, CA), followed by addition of 1 uL of 1-alpha, 25-Dihydroxy Vitamin D3 (3 nM, final concentration in the wells) using a Bioraptr Flying Reagent Dispenser (FRD) workstation (Beckman Coulter, Indianapolis, IN). The plates were incubated at 37C and 5% CO2 for 16 h, and then 1 uL of LiveBLAzerTM B/G FRET substrate was added using a Bioraptr FRD. The plates were incubated at room temperature for 2 h and fluorescence intensity was measured by an Envision plate reader (PerkinElmer, Shelton, CT). For cell viability readout that measures cytotoxicity, 3 ul/well of CellTiter-Glo reagent was added into the assay plates using a Bioraptr FRD. After 30 min incubation at room temperature, the luminescence intensity in the plates was measured using a ViewLux plate reader (PerkinElmer).
A general note: In qHTS, concentration-response curves come from the screen itself.
Take `O=C1OC(=O)c2cc([N+](=O)[O-])ccc21`: the outcome was inactive.

As to `CCC(=O)Nc1cccc(N)c1`, the call was inactive.

Turning to `O=C(O)c1ccc[n+]([O-])c1`, the molecule was classed as inactive.

Take `CCO[Si](CCCN=C=O)(OCC)OCC`: the molecule was called inactive. In the case of `CCCCCCCCC=O` it was “inactive”; in that of `CCCC(C)CO` (stereo not given), “inactive”.

Regarding `CC(C=O)Cc1ccc(C(C)C)cc1` (stereo not given), the molecule was called inactive. In the case of `OCC(CO)(CO)COCC(CO)(CO)CO`, the call was inactive. In the case of `C=C(C)C(=O)NCCCN(C)C` it was “inactive”; in that of `Cc1onc(-c2ccccc2)c1-c1ccc(S(N)(=O)=O)cc1`, “inactive”; in that of `COC(=O)c1ccc(C(=O)OC)c(C(=O)OC)c1`, “inactive”. In the case of `O=C(O)C(O)[C@H](O)[C@@H](O)[C@H](O)[C@H](O)CO` (stereo not given in full) it was “inactive”. For the molecule `CNC(=O)c1c(I)c(NC(=O)CCCCC(=O)Nc2c(I)c(C(=O)O)c(I)c(C(=O)NC)c2I)c(I)c(C(=O)O)c1I`, the outcome was inactive. Under `CCCOCC(C)OCC(C)O` (stereo not given) stands “inactive”; under `C=C(C)C(=O)OCCCCCCCCCCCCCCCCCC`, “inactive”; under `CCCCNc1ccccc1`, “inactive”.

Take `CCOC(=O)Nc1ccc2c(c1)N(C(=O)CCN1CCOCC1)c1ccccc1S2`: the call was inactive. Under `C#CC(O)CCCCC` (stereo not given) stands “inactive”. Take `COc1ccc(COC=O)cc1`: the result was inactive.

Take `COc1ccc(NC(C)=O)cc1`: the molecule was classed as inactive. Turning to `C=CCOCC(O)CS(=O)(=O)O` (stereo not given), the molecule was classed as inactive. In the case of `C/C=C1\C(=O)C[C@H]2[C@@H]3CCC4=CC(=O)CC[C@]4(C)[C@H]3CC[C@]12C` it was “inactive”; in that of `O=c1[nH]c(=O)n([C@H]2O[C@H](CO)[C@@H](O)[C@@H]2O)cc1/C=C\Br`, “inactive”. Under `C[N+](C)(C)CC[N+]1(C)Cc2c(Cl)c(Cl)c(Cl)c(Cl)c2C1` stands “inactive”. In the case of `C=C(C)[C@H]1CC=C(C)CC1` it was “inactive”; in that of `CCN1CCCC(OC(=O)C(c2ccccc2)c2ccccc2)C1` (stereo not given), “inactive”. `NS(=O)(=O)c1cc2c(cc1Cl)NC(CSCc1ccccc1)=NS2(=O)=O`: the molecule was called inactive. For `Cc1cc(C)cc(OCC2CNC(=O)O2)c1` (stereo not given), the call was inactive. Under `OC/C=C/c1ccccc1` stands “inactive”; under `COc1cc(CCC(C)=O)ccc1O`, “inactive”; under `NC(=O)c1c(Cl)cccc1Cl`, “inactive”. `OC1OC[C@@H](O)[C@H](O)[C@H]1O` (stereo not given in full): the result was inactive. In the case of `CC(C)COC(=O)c1ccccc1O` it was “inactive”; in that of `CCC(=O)/C=C/c1ccc(OC)cc1`, “inactive”. Turning to `CCCc1ccc(N)cc1`, the result was inactive. As for `NC(=O)c1ncn([C@@H]2O[C@H](CO)[C@@H](O)[C@H]2O)c1O`, the molecule was called inactive.

On to `OCC(O)[C@@H](O)[C@H](O)[C@H](O)CO[C@H]1O[C@H](CO)[C@@H](O)[C@H](O)[C@H]1O` (stereo not given in full), for which the result was inactive.

Take `CO[Si](OC)(OC)OC`: the molecule was classed as inactive. Under `COc1cc(O)cc(O)c1` stands “inactive”; under `CCOC(=O)Cn1c(=O)sc2cccc(Cl)c21`, “inactive”.
